Compound activity as filed in PubChem.
Most compounds without a hit are left out; they make up all but 0.92% or so of the library.
APE1 inh-1 – qHTS Assay for Inhibitors of the Human Apurinic/apyrimidinic Endonuclease 1 (APE1) | DNA repair nuclease/redox regulator APEX1 (Homo sapiens), P27695 | recombinant APE1, TAMRA/BHQ-2 abasic DNA cleavage fluorescence | Potency, µM (top dose mostly 65.8 µM), without a hit: at the highest dose activity change, negative = inhibition, most hits filed as inhibitors | 350,000 compounds, 0.35% hits | AID 2517, 2012;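 note: plate controls were vehicle for no effect and reference inhibitor for full effect; nearly all actives have a fitted effect of over 55% in size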
Target sequence (P27695 whole entry, looked up): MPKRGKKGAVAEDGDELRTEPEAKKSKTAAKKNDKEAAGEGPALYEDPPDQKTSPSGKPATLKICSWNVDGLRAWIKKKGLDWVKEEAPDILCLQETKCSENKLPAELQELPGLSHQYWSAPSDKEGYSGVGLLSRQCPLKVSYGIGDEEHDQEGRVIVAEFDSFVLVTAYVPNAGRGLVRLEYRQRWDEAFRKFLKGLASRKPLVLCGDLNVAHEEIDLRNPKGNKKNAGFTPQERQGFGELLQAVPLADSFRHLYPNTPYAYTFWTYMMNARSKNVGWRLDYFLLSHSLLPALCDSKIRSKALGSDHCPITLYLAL
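Kinetic fluorescence read (525 ex/598 em nm, three reads 60 s apart) of AP-site incision; signal = third minus first read. Enzyme 0.75 nM, dual-labelled THF duplex 50 nM, compound preincubation 15 min RT.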
BLM inh-1 – qHTS Assay for Inhibitors of Bloom's syndrome helicase (BLM) | recombinant BLM DNA unwinding, fluorescence dequenching | Potency, µM (series often up to 56.1 µM), for inactives: top-dose activity change, negative = inhibition, hits mostly inhibitors | 350,000 compounds, 0.2% hits | AID 2528, 2010;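 note: plate controls were vehicle for no effect and no enzyme for full effect; nearly all actives have a fitted effect of over 35% in size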
TDP1 block – qHTS Assay for Inhibitors of Tyrosyl-DNA Phosphodiesterase (TDP1) | AID 485290, 2010 | Potency, µM (top dose mostly 130 µM), for inactives: top-dose activity change, negative = inhibition, usual class: inhibitors | recombinant TDP1, AlphaScreen DNA substrate cleavage | 350,000 compounds, 0.28% hits | Tyrosyl-DNA phosphodiesterase 1 (Homo sapiens), Q9NUW8; note: % is set by controls: 0 for no effect and ±100 for the full control effect; nearly all actives have a fitted effect of over 40% in size
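Tdp1 1 nM final; 15 min RT w/ cpd; substrate 15 nM, 5 min; beads 10 ug/ml, 10 min; AlphaScreen read. Neg ctrl: no enzyme.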
RECQ1 helicase – qHTS Assay for Inhibitors of RecQ-Like Dna Helicase 1 (RECQ1); ATP-dependent DNA helicase Q1 (Homo sapiens), P46063; RECQ1 DNA unwinding, red fluorescence kinetic read; Potency, µM (top dose mostly 57.3 µM), without a hit: at the top dose activity, negative = inhibition, usual class: inhibitors; 240,000 compounds, 0.54% hits;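 note: plate controls were vehicle for no effect and no enzyme for full effect; nearly all actives have a fitted effect of over 30% in size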
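50 nM RECQ1T1 preincubated 15 min with compound in Tris pH 8.0 buffer with MgCl2, DTT, Tween-20 and 2.5 ug/ml poly(dI-dC); started with 200 nM TAMRA/BHQ-2 forked duplex and 2 mM ATP. Unwinding read as fluorescence (525/598 nm), two reads 2 h apart.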
FEN1 inh-1 – qHTS Assay for the Inhibitors of Human Flap endonuclease 1 (FEN1); Potency, µM (series often up to 114 µM), inactives show at the top dose activity change, negative = inhibition, actives largely listed as inhibitors; P39748; AID 588795, 2011; 390,000 compounds, 0.35% hits; Recombinant FEN1 flap cleavage, fluorescence, 15 min; note: % is set by controls: 0 for no effect and ±100 for the full control effect; nearly all actives have a fitted effect of over 65% in size
Target sequence (P39748 whole entry, looked up): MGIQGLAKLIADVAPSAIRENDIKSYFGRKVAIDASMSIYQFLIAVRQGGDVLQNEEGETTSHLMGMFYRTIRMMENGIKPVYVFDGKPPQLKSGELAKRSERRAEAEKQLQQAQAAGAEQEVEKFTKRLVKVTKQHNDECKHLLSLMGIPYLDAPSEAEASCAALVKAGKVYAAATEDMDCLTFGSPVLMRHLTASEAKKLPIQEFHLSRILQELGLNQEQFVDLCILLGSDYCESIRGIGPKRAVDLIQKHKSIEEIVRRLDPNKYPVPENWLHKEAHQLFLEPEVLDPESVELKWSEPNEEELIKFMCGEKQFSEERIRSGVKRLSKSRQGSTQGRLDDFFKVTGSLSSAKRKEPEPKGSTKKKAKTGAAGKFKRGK
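Concentration–response screening of FEN1 (10 nM): 15 min compound preincubation at room temperature, reaction started with 50 nM substrate and read at 0 and 15 min. Corrected, normalized data were fitted by a four-parameter Hill equation.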
APE1 dye cs – Counterscreen for APE1 Inhibitors: Fluorescent Dye Displacement Assay; shares compounds with APE1 inh-1; DNA fluorescent dye displacement counterscreen, fluorescence; Potency, µM (titrated, usually from 28.5 µM), inactives show at the top dose activity change, negative = inhibition, actives largely listed as inhibitors; 480 compounds, 7% hits;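 note: loss of thiazole orange fluorescence as the dye is displaced from duplex DNA; 0% = ThO with dsDNA and no compound and -100% = ThO without dsDNA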
Endo IV inh – Counterscreen for APE1 Inhibitors: qHTS Assay for Inhibitors of Endonuclease IV; E. coli Endo IV, fluorogenic AP-site DNA cleavage; 560 compounds, 4% hits; Potency, µM (doses to about 27.1 µM), for the others: at the highest dose activity change, negative = inhibition, actives largely listed as inhibitors; shares compounds with APE1 inh-1;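 note: plate controls were uninhibited enzyme wells for no effect and no enzyme buffer wells for full effect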
APE1 inh-2 – Confirmation qHTS Assay for Inhibitors of the Human Apurinic/apyrimidinic Endonuclease 1 (APE1). shares compounds with APE1 inh-1. purified APE1, fluorogenic abasic-site DNA cleavage. Potency, µM (top dose mostly 57.1 µM), without a hit: at the highest dose activity change, negative = inhibition, most hits filed as inhibitors. 750 compounds, 44% hits; note: % is set by controls: 0 for no effect and ±100 for the full control effect; nearly all actives have a fitted effect of over 30% in size
APE1 FP – qHTS FP-Based Assay for Inhibitors of the Human Apurinic/apyrimidinic Endonuclease 1 (APE1); Potency, µM (doses to about 28.5 µM), without a hit: at the highest dose activity, negative = inhibition, most hits filed as inhibitors; 480 compounds, 7% hits; shares compounds with APE1 inh-1; AID 2573, 2010; APE1 binding to TAMRA-labelled double-stranded DNA, fluorescence polarization displacement; note: % is set by controls: 0 for no effect and ±100 for the full control effect
BLM inh-2 – qHTS Confirmation Assay for Inhibitors of Bloom's syndrome helicase (BLM) | BLM DNA unwinding, fluorescence quenching, biochemical | shares compounds with BLM inh-1 | 220 compounds, 40% hits | Potency, µM, for the others: max response, negative = inhibition, most hits filed as inhibitors | AID 2585, 2010;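 note: strand separation dequenches TAMRA so unwinding raises red fluorescence; series mostly up to about 69 µM; % is set by controls: 0 for no effect and ±100 for the full control effect; nearly all actives have a fitted effect of over 45% in size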
RECQ1 inh conf – Confirmation qHTS Assay for Inhibitors of RecQ-Like Dna Helicase 1 (RECQ1); AID 2708, 2010; shares compounds with RECQ1 helicase; 610 compounds, 28% hits; RECQ1 helicase DNA unwinding, fluorescence; Potency, µM (top dose mostly 229 µM), for inactives: at the highest dose activity change, negative = inhibition, usual class: inhibitors; note: % is set by controls: 0 for no effect and ±100 for the full control effect; nearly all actives have a fitted effect of over 45% in size
ADP FP counter – Counterscreen for RECQ1 Inhibitors: ADP Fluorescence Polarization Displacement Assay; shares compounds with RECQ1 helicase; ADP fluorescence polarization displacement counterscreen; Potency, µM (series often up to 228 µM), for inactives: at the highest dose activity change, negative = inhibition, actives largely listed as inhibitors; 530 compounds, 27% hits; AID 2711, 2010; note: % is set by controls: 0 for no effect and ±100 for the full control effect; nearly all actives have a fitted effect of over 45% in size
FEN1 inh-2 – qHTS Assay for the Inhibitors of FEN1: Confirmatory Assay for Cherry-picked Compounds; shares compounds with FEN1 inh-1; FEN1 flap cleavage, TAMRA/BHQ2 fluorogenic DNA substrate; Potency, µM, hits mostly inhibitors; 880 compounds, 79% hits; AID 720498, 2013; note: nearly all actives have a fitted effect of over 60% in size
Starred values were filed as active, the others as inactive; i = inactive; ? = inconclusive; . = no result shown; ! = not confirmed by another sample; [ ] = remark or other dose. Calls come from the whole dose curve; as a rule, active = well fitted curve in the direction sought with a large enough effect; inconclusive = small, poorly fitted or top-dose-only effect, or another doubt; inactive = no such curve, though single readings can be large; an effect the other way counts as inactive or inconclusive. Potency is the fitted concentration of half-maximal effect.

SMILES	APE1 inh-1	BLM inh-1	TDP1 block	RECQ1 helicase	FEN1 inh-1	BLM inh-2	others
COc1cccc(=O)c2c(C)n(CC(=O)c3ccccc3)c(C)c12	-3%	25µM*	6%	-18%	-14%	4%
CCOc1ccc(S(=O)(=O)NCCc2csc3nc(-c4cccc(C)c4)nn23)cc1	.	-1%	3%	.	-1%	.
COCCN1C(=O)C(=O)/C(=C(/O)c2ccc(S(=O)(=O)N3CCOCC3)cc2)C1c1cccc(O)c1 (configuration not stated)	-8%	8%	.	-3%	-13%	.	RECQ1 inh conf=0%;ADP FP counter=4%
FC(F)(F)c1cc(Oc2ccccc2Cl)nc(-c2ccccn2)n1	3%	4.5µM*	4%	-5%	4%	4.1µM*
O=C(O)c1cc(-c2ccc(/C=N/N3C(=O)C4C5C=CC(C6CC56)C4C3=O)o2)ccc1Cl (configuration not stated)	?	-3%	?	-11%	2%	.	APE1 inh-2=?
N#Cc1c2nc3ccccc3nc2n2cc(NC(=O)c3ccc(F)cc3)ccc12	4%	13µM*	3%	-6%	?	7.3µM*
O=C(O)c1cc(O)c2c(c1)C(=O)c1cccc(O)c1C2=O	0.32µM*	35µM*!	-3%	3.2µM*!	?	.	RECQ1 inh conf=126µM*;ADP FP counter=7.9µM*;FEN1 inh-2=4.3*
O=C(O)CCC(NC(=O)C1CCCN1C(=O)OCc1ccccc1)C(=O)O (configuration not stated)	4%	3%	6%	-19%	12%	.	RECQ1 inh conf=3%;ADP FP counter=?
CCn1c(SCc2nc3sc(C(=O)O)c(C)c3c(=O)[nH]2)nc2ccccc21	20µM*	67%	8.9µM*	?	13µM*	.	APE1 inh-2=?;FEN1 inh-2=21*
CC(C)NC(=O)Cn1nc(N2CCN(c3ccccc3)CC2)ccc1=O	.	0%	3%	.	0%	.
C/C(C/C(C)=C1/SC(=S)NC1=O)=C1\SC(=S)NC1=O	?	96%	.	14µM*	13µM*	.	RECQ1 inh conf=?;FEN1 inh-2=19*
NS(=O)(=O)c1ccc(N/N=C/c2ccc(O)c(O)c2O)c([N+](=O)[O-])c1	2µM*	16µM*	-10%	3.2µM*	10µM*	.	APE1 dye cs=13µM*;Endo IV inh=23%;APE1 inh-2=5.6µM*;APE1 FP=-9%;FEN1 inh-2=15*
CCOC(=O)/C=C1\CC(C(=O)OCC)Oc2c(OC)cccc21 (configuration not stated)	-6%	2%[75.6 µM]	0%[56.1 µM]	-7%[81.1 µM]	-10%	6%
N#Cc1sc2nc(-c3ccccc3)cc(-c3ccco3)c2c1N	?	4µM*	-8%	?	?	4.1µM*
CCn1c(SCC(=O)Nc2nc(-c3ccccc3)cs2)nnc1-c1ccccc1	-7%	-2%	4%	-3%	-7%	.	RECQ1 inh conf=?;ADP FP counter=17%
COc1cc(Cl)c(C)cc1NC(=O)CSc1ncc(S(=O)(=O)c2ccc(C(C)(C)C)cc2)c(=O)[nH]1	.	16µM*	?	.	?	23µM*	FEN1 inh-2=48*
COc1cccc(-c2csc(N3CCC(C(N)=O)CC3)n2)c1	19%	.	.	.	.	.
CCC1=NNc2cccc3c(OC)ccc1c23	?	?	.	-17%	.	.	APE1 dye cs=?;Endo IV inh=8%;APE1 inh-2=-6%[24.4 µM];APE1 FP=1%
CCOC(=O)C1(CCCc2ccccc2)CCN(C(=O)C2CCCO2)CC1 (configuration not stated)	3%	0%	-4%	i	1%	.
CC(C)c1cccc(-c2ccc3c(c2)S(=O)(=O)c2cccc(C(=O)NCc4ccccc4Cl)c2C3=O)c1	7%	.	-1%	.	14%	.
CCOC(=O)C1CCN(c2nc3ccccc3n2CC(=O)c2ccccc2)CC1	0%	20µM*	-4%	i	19%	-2%
COc1ccccc1CNC(=O)/C=C/c1ccc(Br)o1	14%	10µM*	-10%	-9%	5%	-11%
CCC(c1nnnn1Cc1ccccc1)N(Cc1ccccc1)Cc1cc2cc(C)ccc2[nH]c1=O (configuration not stated)	.	.	4%	.	?	.
NC[C@H](O)c1ccc(O)c(O)c1	0.89µM*!	3.5µM*	2.2µM*!	1.4µM*	-12%	.	APE1 dye cs=-6%[57.1 µM];Endo IV inh=10%[57.1 µM];APE1 inh-2=0.79µM*;APE1 FP=?;RECQ1 inh conf=25µM*!;ADP FP counter=10µM*!;FEN1 inh-2=34*
S=C(NCCCc1cnc[nH]1)NCCCN(CCc1ccc(Cl)cc1)c1ccc(Br)cn1	.	.	.	.	-2%	.
O=C(O)c1ccc(CSc2nnc(-c3cccc([S+](=O)([O-])NC4CCCC4)c3)n2-c2ccccc2)cc1	32%	.	.	.	.	.
